# Source: PubChem BioAssay (NCATS)
# Inconclusive results are not listed. A call without a number means that no potency is given here. Activity calls are given as the source filed them. Calls follow the shape of the dose curve; as a rule, active = well fitted activation curve with a large enough effect; inconclusive = small, poorly fitted or top-dose-only effect; inactive = no such curve, though single readings can be large or run the other way.
# Biological target: Arylsulfatase A (Homo sapiens) (UniProt P15289)
# Sequence (P15289 whole entry, looked up): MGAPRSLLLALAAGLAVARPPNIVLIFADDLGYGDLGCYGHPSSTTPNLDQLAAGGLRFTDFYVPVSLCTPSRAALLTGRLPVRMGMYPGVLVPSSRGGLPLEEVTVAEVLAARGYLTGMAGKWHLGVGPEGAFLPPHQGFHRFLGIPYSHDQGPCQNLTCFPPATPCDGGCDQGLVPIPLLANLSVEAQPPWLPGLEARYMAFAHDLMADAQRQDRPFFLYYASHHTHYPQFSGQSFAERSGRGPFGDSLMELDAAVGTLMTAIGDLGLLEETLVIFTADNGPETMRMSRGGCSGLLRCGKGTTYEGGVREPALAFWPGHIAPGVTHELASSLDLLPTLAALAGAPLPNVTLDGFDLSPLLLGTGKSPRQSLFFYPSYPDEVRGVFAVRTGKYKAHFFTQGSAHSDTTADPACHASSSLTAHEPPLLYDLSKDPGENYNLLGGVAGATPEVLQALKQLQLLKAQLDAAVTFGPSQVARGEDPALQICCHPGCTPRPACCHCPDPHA
# Assay: qHTS screen for enhancers of Arylsulfatase A (ASA1): LOPAC Validation Assay (AID 720538)
# Conditions: ASA enzyme activity, LOPAC qHTS enhancer assay; series mostly up to 57.5 µM
# Text: Lysosomal storage diseases (LSDs) are caused by genetic mutations in genes encoding proteins important for normal lysosomal function. In affected patients, symptoms are usually not manifested unless the mutations result in more than 90% reduction of enzymatic activity of a specific lysosomal enzyme. […] Small molecules could function as enzyme enhancement agents by binding to and stabilizing mutant misfolded proteins in the endoplasmic reticulum (ER), allowing them to evade the ER associated degradation (ERAD), and eventually reach the lysosome. Moreover, small molecules is hypothesized to be able to enhance the residual activity of deficient lysosomal enzyme by either interacting directly with the mutant enzyme or indirectly by acting in different cellular pathways; resulting to increased levels of the mutant and partially functional protein in the lysosomal compartment.
# A cell based assay in 1536 well plate format was developed to evaluate activity of the lysosomal sulfatase ASA1 enzyme. ASA1 is deficient in metachromatic leukodystrophy (MLD), an LSD characterized by progressive neurodegeneration for which specific treatment is not available. Compounds that are active may therefore have some therapeutic application for this disease. This assay was used to validate the ASA1 qHTS using the Sigma LOPAC library. In this assay increase in signal = enhanced ASA1 activity. Activation is the desired outcome for this assay.
# NIH Chemical Genomics Center [NCGC]
# NIH Molecular Libraries Probe Centers Network [MLPCN]
# Assay Submitter (PI): Gustavo Maegawa, Johns Hopkins University School of Medicine
# [2] Gieselmann V, et al. Acta Paediatr Suppl. 2008; 97: 15-21
# Four microliter (~8,000 cells/well) of SV40-transformed skin fibroblasts from an MLD patient (ASA-I179S) were seeded into a 1,536 solid white plate. Cells were left to adhere for 6 hrs, followed by addition of 23 nL of compounds. Cells were incubated with compounds for 48h at 37 degree C and 5% CO2. Four microliter of 1 mM pNCS substrate/lysis buffer (0.5mM pNCS final concentration) was added and incubated for 14h at room temperature. To stop the reaction, […] of 5 N of NaOH (1N NaOH final concentration) was then added and fluorescence was measured using the ViewLux plate reader (Ex=525 nm; Em=598 nm).
# Potency is read from the fitted curve at half-maximal effect.
row,Structure (SMILES),Potency
1,CN1C2CCCC1CC(NC(=O)c1nn(C)c3ccccc13)C2 (stereo not given),inactive
2,Oc1cc2c(c(Cl)c1O)CCNCC2c1ccccc1 (stereo not given),inactive
3,CC[N+](CC)(CC)CC,inactive
4,Nc1c(S(=O)(=O)O)cc(Nc2ccc(Nc3nc(Cl)nc(Nc4ccc(S(=O)(=O)O)cc4)n3)c(S(=O)(=O)O)c2)c2c1C(=O)c1ccccc1C2=O,26.9 µM (active)
5,S=C(Nc1ccccc1)Nc1nccs1,inactive
6,N#C/C(=C\c1ccc(O)c(O)c1)C(=O)Nc1ccccc1,inactive
7,CCc1ccc(/C=C2/SC(=S)NC2=O)cc1,15.1 µM (active)
8,Cc1cccc(/C=C/c2ccccc2)n1,inactive
9,O=C1c2ccccc2C(=O)c2c(NCCc3ccc(O)cc3)ccc(NCCc3ccc(O)cc3)c21,9.53 µM (active)
10,O=Nc1c(-c2c(O)[nH]c3ccccc23)[nH]c2ccccc12,10.7 µM (active)
